These results are taken from PubChem BioAssay (NCATS).

“And” between values parts separate entries of the source, which are not always exact repeats. Equal values may be shown once. Inconclusive results are not listed. The source made the active and inactive calls. Unless noted, calls follow the shape of the dose curve; as a rule, active = well fitted curve in the direction sought with a large enough effect; inconclusive = small, poorly fitted or top-dose-only effect, or another doubt; inactive = no such curve, though single readings can be large; an effect the other way counts as inactive or inconclusive.

Assay [1] can be described thus: P-glycoprotein substrates identified in KB-3-1 adenocarcinoma cell line, qHTS therapeutic library screen (AID 1346986). Also: nearly all actives have a fitted effect of over 60% in size.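 Also: potency is read from the fitted curve at half-maximal effect; potency is for cytotoxicity meaning loss of cell viability.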 Put shortly: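 Resistance attributable to P-gp was assessed by comparing AC50 in KB-8-5-11 with parental KB-3-1 and by tariquidar reversal. Cells were exposed 72 h and viability read by CellTiter-Glo.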
Assay [2] concerns the target Calcium and integrin-binding protein 1 (Homo sapiens) (UniProt Q99828). The assay can be described thus: Primary qHTS for Identification of Calcium Integrin Binding Protein 1 (CIB1) Competitor (AID 1508620).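 Also: GST tagged CIB1 binding a fluorescein labelled alphaIIb integrin peptide tracer; top concentration of the series differs between compounds; % is scaled to controls: 0 for no effect and ±100 for the full control effect.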 Summed up:
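Fluorescence polarization competition: CIB1-GST (1 uM final) preincubated with compound 15 min at room temperature, then FITC-labeled alphaIIb peptide (100 nM final) added for another 15 min. Polarization read at Ex 480/Em 540.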
In general terms: qHTS replaces the single test concentration by a dilution series.

The nature of assay [3]: Primary qHTS for inhibitors of nuclear receptor binding SET domain protein 2 (NSD2) in an isogenic RCH-ACV NSD2 p.E1099K mutant (9B) (AID 1645876). Also: nearly all actives have a fitted effect of over 70% in size. Also: potency is read from the fitted curve at half-maximal effect.
Assay [4] is described as follows: Primary qHTS for inhibitors of nuclear receptor binding SET domain protein 2 (NSD2) in an RCH-ACV wild type WT cells (2C) (AID 1645877). Also: nearly all actives have a fitted effect of over 70% in size. Also: potency is read from the fitted curve at half-maximal effect.
The target in assay [5] is Glutathione peroxidase 1 (Homo sapiens) (UniProt P07203). Briefly: Primary qHTS Assay for Inhibitors of Recombinant Selenoprotein Glutathione Peroxidase 1 (GPX1) (AID 1845191). Also: nearly all actives have a fitted effect of over 65% in size. Summed up: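 Recombinant GPX1 (10 nM final) was preincubated with compound for 30 min at room temperature, then reacted with 1 mM GSH, 0.5 mM CHP, 0.5 mM NADPH and 100 nM glutathione reductase; NADPH fluorescence (340/450 nm) was read at 0 and 15 min.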

A short description of assay [6]: P-glycoprotein substrates identified in KB-8-5-11 adenocarcinoma cell line, qHTS therapeutic library screen (AID 1346987). Also: nearly all actives have a fitted effect of over 65% in size. Also: potency is read from the fitted curve at half-maximal effect. Summed up:
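KB-8-5-11, a colchicine-selected P-gp-overexpressing KB-3-1 subline, was grown without colchicine for the assay. Cells were seeded at 500 cells/well, dosed in concentration-response and incubated 72 h at 37 degree C, 5% CO2. Viability was read by CellTiter-Glo luminescence.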

Assay [7] has as its target Cytochrome P450 1A2 (Homo sapiens) (UniProt P05177). The assay can be described thus: p450-cyp1a2 (AID 410; calls by dose curve; also: potency is read from the fitted curve at half-maximal effect). Put shortly: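 20nM CYP1A2 with 100uM Luciferin-ME (at Km) in 100mM KPO4; compound preincubated 10 min, NADPH regeneration added, 60 min at room temperature. Luciferin quantified by luminescence after detection reagent; normalized to 57 uM furafylline.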
The target of assay [8] is Glucocorticoid receptor (Homo sapiens) (UniProt P04150). Briefly: GR-GFP Redistribution (AID 450;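 active = compounds whose dose series gives a full or clear partial fitted curve of increased nuclear translocation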; also: potency is read from the fitted curve at half-maximal effect). The note with it: U2OS GR-GFP nuclear translocation, laser cytometry, 2 h.
Assay [9] has the same target. The assay can be described thus: GR-EFC Redistribution (AID 451; calls by dose curve; also: potency is read from the fitted curve at half-maximal effect). The note with it: CHO-K1 GR-EFC translocation, beta-gal luminescence, 2 h. Summed up:
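CHO-K1 cells stably expressing nuclear-localized β-gal enzyme acceptor and GR fused C-terminally to the enzyme donor fragment; ligand-driven nuclear translocation restores β-gal by complementation. Compounds titrated up to 46 uM final, 2 h at 37 °C; luminescence read.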

Assay [10] concerns the target Cytochrome P450 2C9 (Homo sapiens) (UniProt P11712). Briefly: qHTS Assay for Inhibitors and Substrates of Cytochrome P450 2C9 (AID 883). Also: potency is read from the fitted curve at half-maximal effect; nearly all actives have a fitted effect of over 60% in size. Summed up:
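Human CYP2C9 (10nM) hydroxylated Luciferin-H (100uM, at its KM) to luciferin in 25mM KPO4. Compound was preincubated 10 min at 37C, then NADPH regeneration started a 60 min reaction at 37C. Luminescence was read after detection reagent, normalized to 57uM sulphaphenazole.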

Assay [11] deals with Cytochrome P450 2C19 (Homo sapiens) (UniProt P33261). Briefly: qHTS Assay for Inhibitors and Substrates of Cytochrome P450 2C19 (AID 899). Also: potency is read from the fitted curve at half-maximal effect; nearly all actives have a fitted effect of over 60% in size. Summed up: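 Human CYP2C19 (5nM) with Luciferin-H EGE at 10uM (its KM) in 50mM KPO4 was preincubated with compound for 10 min at 37C. NADPH regeneration started a 60 min 37C reaction. Luciferin was read by luminescence, normalized to 57uM ketoconazole.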

Assay [12] addresses Ubiquitin carboxyl-terminal hydrolase 1 (Homo sapiens) (UniProt O94782). Briefly: Inhibitors of USP1/UAF1: Pilot qHTS (AID 504865).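 Also: rhodamine fluorescence freed from ubiquitin-rhodamine substrate followed over time; top concentration of the series differs between compounds; % is scaled to controls: 0 for no effect and ±100 for the full control effect; nearly all actives have a fitted effect of over 35% in size.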 Put shortly: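 1nM USP1/UAF1 + cpd, 15 min RT; start w/ Ub-Rho 150nM final; kinetic FL 480/540 nm, 6 reads q60 s. Buffer 50mM HEPES pH 7.8, 0.5mM EDTA, 1mM TCEP, 0.01% Tween-20, 0.1 mg/ml BSA.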
Assay [13] is described as follows: qHTS profiling of the MIPE4 collection as inhibitors of Plasmodium falciparum (3D7) proliferation (AID 743344; call rule not given here;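 also: scaled between DMSO vehicle wells and 0.29 µM artemisinin as full inhibition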). The following applies: P. falciparum 3D7 in erythrocytes, SYBR Green DNA fluorescence, 72 h; at 28.5 µM (top of the series). Put shortly: (§1)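 Erythrocytes infected with P. falciparum (0.3% parasitemia, 2.5% hematocrit) incubated with compounds 72 h at 37 C, 5% CO2. Lysis with saponin/Triton buffer containing SYBR Green I, overnight at room temperature in the dark; DNA fluorescence (485/535 nm) normalised to 0.29 uM artemisinin and DMSO.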

A short description of assay [14]: qHTS profiling of the MIPE4 collection as inhibitors of Plasmodium falciparum (DD2) proliferation (AID 743345; call rule not given here). The note with it: P. falciparum Dd2 in erythrocytes, SYBR Green DNA, 72 h; at 28.5 µM (top of the series). Put shortly: as §1
Assay [15] in a line: qHTS profiling of the MIPE4 collection as inhibitors of Plasmodium falciparum (DD2) proliferation (Rep 2) (AID 743346; call rule not given here). The note with it: P. falciparum Dd2 in erythrocytes, SYBR Green DNA, 72 h; at 28.5 µM (top of the series). Put shortly: as §1
Assay [16] is described as follows: qHTS profiling of the MIPE4 collection as inhibitors of Plasmodium falciparum (HB3) proliferation (AID 743347; call rule not given here;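 also: plate controls were DMSO vehicle wells for no effect and artemisinin wells for full effect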). The following applies: P. falciparum HB3 in erythrocytes, SYBR Green DNA, 72 h; at 28.5 µM (top of the series). Summed up: as §1
For assay [17], the system named is Zika virus NS2B-NS3 protease. The assay can be described thus: Primary screen GU AMC qHTS for Zika virus inhibitors (AID 1347154).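 Also: 0% = no-inhibitor control and -100% = no-enzyme control; nearly all actives have a fitted effect of over 70% in size.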 Put shortly:
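Unlinked Zika NS2B hydrophilic domain/NS3 protease domain noncovalent complex (25 nM final) in 10 mM Tris-HCl pH 8.0, 0.01% Tween 20, with AMC peptide substrate. Fluorescence (ex 340, em 450 nm) change over 15 min, room temperature; percent inhibition fitted to 4-parameter Hill equation.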

For assay [18], the target named is Phospholipid hydroperoxide glutathione peroxidase GPX4 (Homo sapiens) (UniProt P36969). Briefly: Primary qHTS Assay for Inhibitors of Recombinant Selenoprotein Glutathione Peroxidase 4 (GPX4) (AID 1845192). Also: nearly all actives have a fitted effect of over 65% in size. The following applies: outcome: dose series up to 50 µM unless noted. Summed up:
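GR-coupled readout: 100 nM GR, 1 mM GSH, 0.5 mM NADPH; NADPH fluorescence (ex 340/em 450 nm) read at t=0 and after 15 min RT. GPX4 200 nM, preincubated 30 min with compound; substrate 0.5 mM CHP.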

Assay [19] is described as follows: qHTS drug screen for cell cycle checkpoint inhibitors in PARPi-resistant BRCA-mutant ovarian cancer cell lines. (AID 1963452; calls by dose curve; also: potency is read from the fitted curve at half-maximal effect). The following applies: PEO1/OlaR viability, CellTiter-Glo luminescence, 96 h; for Z-AUC: stronger effect = lower value. Summed up:
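PEO1, PEO4 and PEO1/OlaR ovarian cancer cells, 600 per well, exposed 96 h at 37C to a dilution series. Viability read by CellTiter-Glo luminescence, normalized to DMSO and empty wells; activity summarized as Z-AUC.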

Assay [20] is described as follows: qHTS to identify inhibitors of the type 1 interferon - major histocompatibility complex class I in skeletal muscle: primary screen against the NCATS Mechanism Interrogation Plate v5.0 (MIPE) Libary (AID 1347411). Also: nearly all actives have a fitted effect of over 65% in size. Also: potency is read from the fitted curve at half-maximal effect. Summed up:
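Immortalized human myoblasts (C25cl48) with HiBit knocked into endogenous HLA-B*08:01 were stimulated with 4 ng/ml IFN-beta and given compounds in 11-point 1:3 titration from 46 uM. After 24 h at 37 C, lytic HiBiT luminescence was read.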

Where [21] appears, read: measured here: PEO1 parental Z-AUC.

Phospholipid hydroperoxide glutathione peroxidase GPX4 (Homo sapiens), sequence (P36969 whole entry, looked up): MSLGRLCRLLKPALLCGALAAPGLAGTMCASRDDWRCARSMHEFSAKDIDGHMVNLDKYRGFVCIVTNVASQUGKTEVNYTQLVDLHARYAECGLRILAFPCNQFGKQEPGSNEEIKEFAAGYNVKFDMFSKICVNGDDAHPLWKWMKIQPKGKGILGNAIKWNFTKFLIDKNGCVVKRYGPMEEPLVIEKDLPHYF
Glutathione peroxidase 1 (Homo sapiens), sequence (P07203 whole entry, looked up): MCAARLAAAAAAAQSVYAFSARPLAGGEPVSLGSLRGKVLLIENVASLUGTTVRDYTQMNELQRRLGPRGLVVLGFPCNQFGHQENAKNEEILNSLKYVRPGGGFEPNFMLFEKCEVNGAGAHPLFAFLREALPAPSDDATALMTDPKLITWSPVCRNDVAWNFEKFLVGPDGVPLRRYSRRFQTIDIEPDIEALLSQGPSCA
Calcium and integrin-binding protein 1 (Homo sapiens), sequence (Q99828 whole entry, looked up): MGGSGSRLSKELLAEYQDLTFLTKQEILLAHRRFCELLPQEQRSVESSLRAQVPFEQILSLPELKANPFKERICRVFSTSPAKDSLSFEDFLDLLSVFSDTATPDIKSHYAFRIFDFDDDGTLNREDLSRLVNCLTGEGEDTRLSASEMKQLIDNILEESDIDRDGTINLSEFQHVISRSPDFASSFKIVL
Glucocorticoid receptor (Homo sapiens), sequence (P04150 whole entry, looked up): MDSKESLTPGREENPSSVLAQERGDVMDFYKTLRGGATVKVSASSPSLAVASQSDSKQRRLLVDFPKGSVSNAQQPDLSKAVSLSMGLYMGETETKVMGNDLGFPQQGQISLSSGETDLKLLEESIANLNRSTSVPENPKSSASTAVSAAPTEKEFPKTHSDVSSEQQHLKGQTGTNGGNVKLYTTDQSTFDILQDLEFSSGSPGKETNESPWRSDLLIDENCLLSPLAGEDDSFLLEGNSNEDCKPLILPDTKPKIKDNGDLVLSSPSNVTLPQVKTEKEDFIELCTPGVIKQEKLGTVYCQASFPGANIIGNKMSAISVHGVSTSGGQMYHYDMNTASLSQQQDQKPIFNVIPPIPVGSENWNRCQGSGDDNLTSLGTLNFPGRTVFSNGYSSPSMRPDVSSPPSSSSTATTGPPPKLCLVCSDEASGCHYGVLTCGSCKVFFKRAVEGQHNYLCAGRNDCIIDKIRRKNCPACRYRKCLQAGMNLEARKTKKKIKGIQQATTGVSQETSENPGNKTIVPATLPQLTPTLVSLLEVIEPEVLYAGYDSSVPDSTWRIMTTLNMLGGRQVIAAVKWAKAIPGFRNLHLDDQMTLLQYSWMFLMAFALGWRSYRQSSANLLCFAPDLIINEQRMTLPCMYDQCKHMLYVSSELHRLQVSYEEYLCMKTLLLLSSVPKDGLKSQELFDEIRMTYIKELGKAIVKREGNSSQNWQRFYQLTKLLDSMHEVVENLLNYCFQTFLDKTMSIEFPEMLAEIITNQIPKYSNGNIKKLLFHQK
Cytochrome P450 1A2 (Homo sapiens), sequence (P05177 whole entry, looked up): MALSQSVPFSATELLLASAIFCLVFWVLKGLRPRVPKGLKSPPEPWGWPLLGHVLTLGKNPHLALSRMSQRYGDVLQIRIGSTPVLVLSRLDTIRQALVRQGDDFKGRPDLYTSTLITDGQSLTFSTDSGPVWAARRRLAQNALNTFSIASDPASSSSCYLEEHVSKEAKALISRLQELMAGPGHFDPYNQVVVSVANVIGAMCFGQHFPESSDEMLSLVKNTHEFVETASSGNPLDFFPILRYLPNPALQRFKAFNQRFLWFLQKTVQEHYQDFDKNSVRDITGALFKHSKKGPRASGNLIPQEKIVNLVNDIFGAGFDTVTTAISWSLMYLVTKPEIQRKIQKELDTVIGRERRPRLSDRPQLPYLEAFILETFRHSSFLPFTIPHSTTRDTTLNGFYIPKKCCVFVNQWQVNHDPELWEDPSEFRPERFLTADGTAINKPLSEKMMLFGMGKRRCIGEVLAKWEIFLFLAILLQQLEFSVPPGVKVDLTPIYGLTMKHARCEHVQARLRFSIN
Cytochrome P450 2C9 (Homo sapiens), sequence (P11712 whole entry, looked up): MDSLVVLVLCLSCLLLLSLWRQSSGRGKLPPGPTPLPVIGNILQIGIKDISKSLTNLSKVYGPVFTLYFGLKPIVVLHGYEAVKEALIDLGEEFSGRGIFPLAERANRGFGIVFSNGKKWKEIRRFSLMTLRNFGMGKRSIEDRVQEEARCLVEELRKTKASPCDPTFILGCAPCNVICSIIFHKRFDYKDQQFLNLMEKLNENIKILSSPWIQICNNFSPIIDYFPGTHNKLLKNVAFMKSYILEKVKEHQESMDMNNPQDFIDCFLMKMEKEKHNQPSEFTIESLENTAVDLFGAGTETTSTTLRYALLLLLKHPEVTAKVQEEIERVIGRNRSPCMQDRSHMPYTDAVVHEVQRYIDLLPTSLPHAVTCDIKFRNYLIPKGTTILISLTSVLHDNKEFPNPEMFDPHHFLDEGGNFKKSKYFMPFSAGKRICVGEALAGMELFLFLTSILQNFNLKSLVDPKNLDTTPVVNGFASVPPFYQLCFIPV
Cytochrome P450 2C19 (Homo sapiens), sequence (P33261 whole entry, looked up): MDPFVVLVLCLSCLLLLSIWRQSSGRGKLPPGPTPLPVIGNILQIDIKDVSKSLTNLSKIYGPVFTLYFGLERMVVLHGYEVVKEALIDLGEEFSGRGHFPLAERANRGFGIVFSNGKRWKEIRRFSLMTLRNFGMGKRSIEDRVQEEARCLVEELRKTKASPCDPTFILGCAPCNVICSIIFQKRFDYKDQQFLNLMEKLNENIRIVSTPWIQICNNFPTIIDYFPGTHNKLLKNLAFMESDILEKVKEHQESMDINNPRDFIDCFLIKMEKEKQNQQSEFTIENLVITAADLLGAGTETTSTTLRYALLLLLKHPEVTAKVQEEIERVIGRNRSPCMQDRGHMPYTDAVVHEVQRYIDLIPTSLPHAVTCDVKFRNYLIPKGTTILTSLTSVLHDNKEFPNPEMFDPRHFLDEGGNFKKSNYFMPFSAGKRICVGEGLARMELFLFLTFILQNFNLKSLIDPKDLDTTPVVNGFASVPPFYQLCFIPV
Ubiquitin carboxyl-terminal hydrolase 1 (Homo sapiens), sequence (O94782 whole entry, looked up): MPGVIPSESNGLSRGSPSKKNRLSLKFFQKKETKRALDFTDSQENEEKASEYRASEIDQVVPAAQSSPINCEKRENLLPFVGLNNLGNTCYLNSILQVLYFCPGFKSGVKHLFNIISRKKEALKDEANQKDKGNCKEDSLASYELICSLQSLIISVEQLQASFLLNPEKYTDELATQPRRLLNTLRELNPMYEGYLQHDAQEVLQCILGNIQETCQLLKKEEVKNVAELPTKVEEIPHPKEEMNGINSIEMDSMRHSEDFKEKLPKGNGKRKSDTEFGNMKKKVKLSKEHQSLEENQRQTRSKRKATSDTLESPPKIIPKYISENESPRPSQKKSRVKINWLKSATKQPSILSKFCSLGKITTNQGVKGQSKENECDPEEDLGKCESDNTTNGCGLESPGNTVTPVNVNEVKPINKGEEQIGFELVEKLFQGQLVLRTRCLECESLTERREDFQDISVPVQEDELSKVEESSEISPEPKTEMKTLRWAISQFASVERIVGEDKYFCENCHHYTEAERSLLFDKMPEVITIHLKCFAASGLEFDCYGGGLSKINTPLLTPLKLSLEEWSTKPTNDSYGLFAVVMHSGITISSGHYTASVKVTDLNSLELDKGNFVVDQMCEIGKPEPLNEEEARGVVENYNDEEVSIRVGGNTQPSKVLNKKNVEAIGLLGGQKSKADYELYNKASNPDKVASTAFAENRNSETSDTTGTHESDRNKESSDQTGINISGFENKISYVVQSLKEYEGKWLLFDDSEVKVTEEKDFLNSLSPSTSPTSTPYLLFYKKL

Take `Cc1ccc(NS(=O)(=O)c2cc3c(cc2F)NC(=O)CC3)cc1Cl`: the Potency entry in assay [1], in [3], in assay [4] and in [5] was “inactive” throughout. Further, in assay [2], the result was inactive.

As to `Cc1nc(CNc2ncnc3ccc(-c4ccc5c(c4)OCO5)cc23)cs1`, the Potency entry in assay [1], in [6] and in assay [5] was “inactive” in each case.

Consider `O=C(O)c1ccc2c3c1cccc3c(=O)n1c3ccccc3nc21`, for which the Potency is 15.8 µM (active) in assay [7]; > 46 µM (inactive) in [8]; > 46 µM (inactive) in assay [9]; 0.158 µM (active) in [10]; 3.98 µM (active) in [11]. The Potency entry in assay [12], in [1], in assay [17], in assay [4] and in assay [5] was “inactive” each time. In assay [13], this compound returned a parasite growth, % of DMSO control of 91.8%. The same compound gave a parasite growth remaining, % of DMSO control (lower = more inhibition) in assay [14] of 97.7%. The compound further returned a parasite growth, % of control (lower = inhibition) in assay [15] of 85.8%. For the same compound, in assay [16], the growth, % of control stood at 60.1%.

`COC1(c2sc3c(N4CCOCC4)nc(-c4cnc(N)nc4)nc3c2C)COC1`: the Potency in assay [1] was 0.184 µM (active); in assay [6], 0.184 µM (active); in assay [3], 209 nM (active); in assay [4], 0.186 µM (active). Besides, the Potency result in assay [5] and in assay [18] was “inactive” in each case. Moreover, the results for the Z-AUC in assay [19], in assay [19] (setting [21]) and in [19] (measured here: PEO4 Z-AUC) were -1.69 (inactive), -1.58 and -1.08, respectively.

Regarding `Cc1cc(I)ccc1Nc1c(C(=O)NOCC2CC2)cc(F)c(F)c1F`, the Potency in assay [1] was 23.1 µM (active); in assay [6], 18.4 µM (active); in assay [3], 8330 nM (active); in assay [4] it was 7.42 µM (active). Moreover, the Potency entry in [5] was “inactive”. Also, the Z-AUC is 0.467 (inactive) in assay [19], 0.0632 in [19] (setting [21]) and 0.231 in [19] (measured here: PEO4 Z-AUC).

Turning to `CCCCCC1CC1CC1CC1CCCCCCCC(=O)O` (configuration not stated), the Potency result in assay [1], in assay [6], in assay [3], in assay [4] and in assay [5] was “inactive” each time.

Turning to `CN1CCN(c2nc(C3=C(c4c[nH]c5ccccc45)C(=O)NC3=O)c3ccccc3n2)CC1`, the Potency result in assay [1], in assay [6], in [5] and in assay [18] was “inactive” throughout. The Potency is 16.4 µM (active) and 16.6 µM (active) in [3]; 14.8 µM (active) in assay [4]. In addition, the Z-AUC in assay [19] was 1.37 (inactive); in assay [19] (setting [21]), 0.875; in [19] (measured here: PEO4 Z-AUC) it was 0.634.

With `Cc1cc(/C=c2/sc3nc4ccccc4n3c2=O)c(C)n1-c1ccccc1`, the Potency result in assay [1], in assay [20] and in [5] was “inactive” throughout. The results for the Z-AUC in assay [19], in assay [19] (setting [21]) and in assay [19] (measured here: PEO4 Z-AUC) were 0.302 (inactive), 0.332 and 0.429, respectively.

For the compound `CN1C/C=C/CCOc2cccc(c2)-c2ccnc(n2)Nc2cccc(c2)C1`, the Potency is 0.092 µM (active) in [1]; 0.165 µM (active) in assay [20]; 92 nM (active) in assay [3]; 0.0731 µM (active) in [4]; 0.549 µM (active) in assay [19]. For the same compound, the Potency entry in [5] and in [18] was “inactive” in each case. The Z-AUC was -1.71 in assay [19] (setting [21]) and -1.51 in [19] (measured here: PEO4 Z-AUC).

Consider `CCCCCCCCCCCCCCCCOCCCOP(=O)(O)COC(CO)Cn1ccc(N)nc1=O` (configuration not stated), for which the Potency is 8.2 µM (active) in assay [1] and 18.6 µM (active) in [4]. In addition, the Potency result in assay [20], in [5] and in assay [18] was “inactive” in each case. For the same compound, the outcome in assay [2] was inactive. The Z-AUC in assay [19] is 0.0641 (inactive); in assay [19] (setting [21]), -0.362; in assay [19] (measured here: PEO4 Z-AUC) it was -0.397.
